The results in this text go back to PubChem BioAssay (NCI).

Assay [1] in a line: NCI Yeast Anticancer Drug Screen. Data for the rad50 strain (AID 155).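 Also: 0% = growth of vehicle-only cultures of the same strain.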 To be noted: S. cerevisiae rad50 strain growth inhibition; at 50.0 µM; hits give high values. In short, it runs like this:
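Vehicle-treated cultures provide the reference for the growth inhibition reported for compound-exposed, repair-deficient yeast.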

Assay [2] is described as follows: NCI Yeast Anticancer Drug Screen. Data for the mec2-1 strain (AID 157). Conditions: S. cerevisiae mec2-1 strain, at 50.0 µM, hits give high values. The gist of the method: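 Readout is yeast growth inhibition, normalised to vehicle-treated controls, in the mec2-1 strain exposed to compound.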
Assay [3] can be described thus: NCI Yeast Anticancer Drug Screen. Data for the sgs1 mgt1 strain (AID 161).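 Also: 0% = growth of cultures given vehicle only.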 Conditions: S. cerevisiae sgs1 mgt1 strain, at 50.0 µM, hits give high values. In short, it runs like this: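 Growth of a repair-deficient yeast mutant was monitored after compound treatment and expressed as inhibition relative to vehicle-treated cultures.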
Assay [4] can be described thus: NCI Yeast Anticancer Drug Screen. Data for the cln2 rad14 strain (AID 165).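 Also: 0% = growth equal to vehicle treated cultures.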 To be noted: S. cerevisiae cln2 rad14 strain, at 50.0 µM, hits give high values. In short, it runs like this:
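Relative to vehicle controls, growth inhibition of compound-treated cln2 rad14 yeast was recorded.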

Assay [5] is described as follows: NCI Yeast Anticancer Drug Screen. Data for the bub3 strain (AID 167). Conditions: S. cerevisiae bub3 mutant strain, at 50.0 µM, hits give high values. In short, it runs like this:
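Mutant yeast screening strain plus compound; vehicle-treated cultures serve as the 0% inhibition reference.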

Assay [6] can be described thus: NCI Yeast Anticancer Drug Screen. Data for the mlh1 rad18 strain (AID 175). To be noted: S. cerevisiae mlh1 rad18 strain growth inhibition; at 50.0 µM; hits give high values. In short, it runs like this: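 Test agents were incubated with a yeast strain of defined genotype (DNA damage repair defect). Inhibition of growth was derived by comparison with vehicle-exposed cultures.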

About 79,000 compounds went through this panel and 15% of them were active in at least one assay; those are over-represented in the sample as a whole. Unmarked numbers belong to inactive results. Activity calls are given as the source filed them. Rule as the data show it: active = growth inhibition above about 70%; inactive = the rest.

On to `Clc1ccc(/C=C/c2ccccn2)cc1`, for which the growth inhibition in assay [1] is 21.1%; in assay [2], 2.05%; in assay [3], 9.3%; in assay [4], -16.2%; in assay [5], 7.5%; in assay [6], 28.4%.
Take `Cc1ccc(S(N)(=O)=O)cc1Cl`: the growth inhibition in assay [1] is 10.1%; in assay [2], -20.1%; in assay [3], 13.2%; in assay [4] it was 5.8%; in assay [5], -1.5%; in assay [6], 16.6%.
As for `COc1ccc(/C=C\C(=O)/C=C/c2ccc(OC)cc2)cc1`, the growth inhibition in assay [1] is -11.9%; in assay [2], 7.05%; in assay [3], 1.5%; in assay [4], -14.4%; in assay [5], -3.35%; in assay [6] it was 0%.
Consider `Cn1c2ccccc2c2nnc(NCCCCO)nc21`, for which the growth inhibition in assay [1] was 10.4%; in assay [2] it was 18.3%; in assay [3] it was 19.1%; in assay [4], 24.8%; in assay [5], 19.6%; in assay [6], 41.2%.
In the case of `O=C(O)c1ccc([N+](=O)[O-])cc1S(=O)(=O)O`, the growth inhibition in assay [1] is -21.6%; in assay [2], -6.8%; in assay [3] it was -24.3%; in assay [4], -22.9%; in assay [5] it was -8.4%; in assay [6], -4.55%.
Regarding `O=C(CCl)Nc1ccccc1SCc1cc(Cl)cc2c1OCOC2`, the growth inhibition in assay [1] is -5.7%; in assay [2], -16.4%; in assay [3] it was 21.6%; in assay [4] it was 22.9%; in assay [5], 13.6%; in assay [6] it was -8.9%.
On to `CCNCC(C)(C)O`, for which the growth inhibition in assay [1] was 7.7%; in assay [2], -3.8%; in assay [3], 5.5%; in assay [4] it was 8.35%; in assay [5], -0.5%; in assay [6], 27.8%.
With `Clc1cccc(Cl)c1C1CSc2ccccc2N=C1c1ccccc1` (configuration not stated), the growth inhibition in assay [1] was -2.55%; in assay [2] it was 8.9%; in assay [3], 16.3%; in assay [4], 11%; in assay [5], -0.9%; in assay [6], 3.65%.
On to `CC1CN(CCO)CC(C)O1` (configuration not stated), for which the growth inhibition in assay [1] is -14.1%; in assay [2], -26.8%; in assay [3], 4.05%; in assay [4], 5%; in assay [5], -1.15%; in assay [6] it was -10.2%.
As to `CCCC(OC(C)=O)c1ccc2c(c1)OCO2` (configuration not stated), the growth inhibition in assay [1] is 26.4%; in assay [2], 27.5%; in assay [3] it was 17.3%; in assay [4], -12%; in assay [5], 20.9%; in assay [6], 29.2%.
With `COc1ccc(C2CCCCC2=O)cc1` (configuration not stated), the growth inhibition was -17.2% in assay [1]; -48.9% in assay [2]; -11.8% in assay [3]; 5.3% in assay [4]; -34.2% in assay [5]; -11.8% in assay [6].
In the case of `CC1CC2C3CCC4=CC(=O)CCC4(C)C3CCC2(C)C1(O)C(=O)CO` (configuration not stated), the growth inhibition in assay [1] was 2%; in assay [2], -0.8%; in assay [3], 9.1%; in assay [4], -44%; in assay [5], -14.3%; in assay [6], -0.55%.
As to `CCCC1OC(c2ccco2)OCC1CC` (configuration not stated), the growth inhibition is 30.8% in assay [1]; -2.15% in assay [2]; 18.6% in assay [3]; -27.8% in assay [4]; -0.05% in assay [5]; 27.1% in assay [6].
For `CN(C)c1ncnc2c1cnn2C`, the growth inhibition in assay [1] was -9.55%; in assay [2], -0.6%; in assay [3], 9.3%; in assay [4], -13.6%; in assay [5], -0.7%; in assay [6], 2.65%.
For the molecule `CC1CC(C)S(=O)(=O)C1` (configuration not stated), the growth inhibition in assay [1] was -35%; in assay [2] it was -30.9%; in assay [3], -39%; in assay [4] it was -14.9%; in assay [5], -39.8%; in assay [6], -2%.
`COc1cc2c(c(OC)c1OC)-c1ccc(SC)c(=O)cc1[C@@H](NC1OC(CO)C(O)C(O)C1O)CC2` (some centres not stated): the growth inhibition was -10.6% in assay [1]; -1.85% in assay [2]; 5.25% in assay [3]; 6.2% in assay [4]; 5.05% in assay [5]; 3.45% in assay [6].
Consider `C=C1CC2(OC1=O)C(=O)N(C)c1ccc(I)cc12` (configuration not stated), for which the growth inhibition was 91.3% (active) in assay [1]; 93.2% (active) in assay [2]; 92.1% (active) in assay [3]; 90.5% (active) in assay [4]; 91.5% (active) in assay [5]; 91.2% (active) in assay [6].
On to `CCCCCCCCCCCCCCCCCC(=O)NCCNC(=O)CCCCCCCCCCCCCCCCC`, for which the growth inhibition in assay [1] is -5.7%; in assay [2], -27.6%; in assay [3] it was -1.15%; in assay [4], 20.6%; in assay [5], 1.5%; in assay [6] it was -4.25%.
In the case of `Cc1cc2c3ccc(C)[n+](C)c3ccc2n1C`, the growth inhibition in assay [1] was -4.3%; in assay [2], 5.9%; in assay [3] it was 10.6%; in assay [4] it was -66.6%; in assay [5], 7.65%; in assay [6], -5.25%.
As for `CC(=O)Nc1ccc(/C=C2\SC(=S)N(/C=C(\C(C)=O)C(N)=O)C2=O)cc1`, the growth inhibition in assay [1] was -52%; in assay [2], -7.4%; in assay [3], -37.6%; in assay [4], -0.8%; in assay [5] it was -5%; in assay [6] it was -11.2%.
Turning to `CC(=O)NCNC(C)=O`, the growth inhibition in assay [1] was -4.1%; in assay [2] it was 5.4%; in assay [3], 3.75%; in assay [4], -75.1%; in assay [5], 7.8%; in assay [6], -0.6%.
Turning to `Clc1ncnc2nc[nH]c12`, the growth inhibition in assay [1] was -1.9%; in assay [2] it was -1%; in assay [3], 15.5%; in assay [4], 16.9%; in assay [5] it was 0.35%; in assay [6] it was -39.4%.
